The record followed here is PubChem BioAssay (NCATS).

The structures appear in SMILES notation. Records with an inconclusive call do not appear. Activity calls are given as the source filed them. Unless noted, no rule for the calls is given here.

Assay [1] is described as follows: qHTS profiling of the MIPE4 collection as inhibitors of Plasmodium falciparum (3D7) proliferation (AID 743344).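 Also: scaled between DMSO vehicle wells and 0.29 µM artemisinin as full inhibition.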 To be noted: P. falciparum 3D7 in erythrocytes, SYBR Green DNA fluorescence, 72 h; at 28.5 µM unless noted. A digest of the protocol: (§1)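 Erythrocytes infected with P. falciparum (0.3% parasitemia, 2.5% hematocrit) incubated with compounds 72 h at 37 C, 5% CO2. Lysis with saponin/Triton buffer containing SYBR Green I, overnight at room temperature in the dark; DNA fluorescence (485/535 nm) normalised to 0.29 uM artemisinin and DMSO.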

Assay [2] in a line: qHTS profiling of the MIPE4 collection as inhibitors of Plasmodium falciparum (DD2) proliferation (AID 743345). As to conditions: P. falciparum Dd2 in erythrocytes, SYBR Green DNA, 72 h; at 28.5 µM unless noted. In short, it runs like this:
as §1

Assay [3] is described as follows: qHTS profiling of the MIPE4 collection as inhibitors of Plasmodium falciparum (DD2) proliferation (Rep 2) (AID 743346). As to conditions: P. falciparum Dd2 in erythrocytes, SYBR Green DNA, 72 h; at 28.5 µM unless noted. In short, it runs like this: as §1
In general terms: qHTS replaces the single test concentration by a dilution series.

Assay [4] can be described thus: qHTS profiling of the MIPE4 collection as inhibitors of Plasmodium falciparum (HB3) proliferation (AID 743347).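 Also: plate controls were DMSO vehicle wells for no effect and artemisinin wells for full effect.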 To be noted: P. falciparum HB3 in erythrocytes, SYBR Green DNA, 72 h; at 28.5 µM unless noted. A digest of the protocol:
as §1

A short description of assay [5]: High-throughput drug toxicity screening in the BPDCN cell line Gen2.2 (AID 1224824).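 Also: cells exposed to compounds for 48 h before reading.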 To be noted: Gen2.2 BPDCN cells; at 45.8 µM (top of the series) unless noted. In short, it runs like this:
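Gen2.2 cells (500/well) in phenol red-free RPMI with 10% FBS were exposed to compounds for 48 h at 37 °C, 5% CO2. Viability was read by CellTiter-Glo luminescence and normalized to DMSO (100%) and 9.2 uM bortezomib (0%).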

Assay [6] in a line: High-throughput drug toxicity screening in the BPDCN cell line Cal-1 (AID 1224825). To be noted: Cal-1 BPDCN cell viability, qHTS; at 45.8 µM (top of the series) unless noted. In short, it runs like this: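 Exponentially growing Cal-1 cells, 500 per well in phenol red-free RPMI with 10% FBS, were exposed to compounds for 48 h at 37 °C, 5% CO2. Viability was read by CellTiter-Glo luminescence and normalised to DMSO (100%) and 9.2 uM bortezomib (0%).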

Assay [7] is described as follows: qHTS assay for measurement of the activity of small molecule inhibitors on Zika virus induced Caspase-3 activity in human astrocytoma cells (AID 1224859; active = well fitted curve in the direction sought with a large enough effect; an effect the other way counts as inactive or inconclusive;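 also: plate controls were ZIKV-infected untreated cells for no effect and uninfected cells for full effect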). In short, it runs like this:
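Caspase activation in ZIKV-infected SNB-19 cells (2 FFU/cell, 6 h) measured by Caspase-Glo 3/7 luminescence after 30 min RT; compound pre-incubated 1 h; normalised to uninfected and infected controls.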

Assay [8] can be described thus: qHTS Screen of the MIPE 4.0 Collection Against Ewings Sarcoma (EW8) (AID 1259255; active = well fitted curve in the direction sought with a large enough effect; an effect the other way counts as inactive or inconclusive; also: nearly all actives have a fitted effect of over 35% in size; also: potency is read from the fitted curve at half-maximal effect;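 as to viability: 100% = DMSO-treated cells and 0% = medium-only wells without cells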). In short, it runs like this:
(§2)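 Here, cells in 5% FBS RPMI were exposed for two days (48 h) to compound dilutions added four hours after plating. ATP-based CellTiter-Glo luminescence measured viability, normalized to vehicle and no-cell blanks.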

Assay [9] is described as follows: qHTS Screen of the MIPE 4.0 Collection Against Ewings Sarcoma (TC32) (AID 1259256; active = well fitted curve in the direction sought with a large enough effect; an effect the other way counts as inactive or inconclusive; also: nearly all actives have a fitted effect of over 45% in size; also: potency is read from the fitted curve at half-maximal effect). In short, it runs like this:
as §2

The nature of assay [10]: qHTS profiling for inhibitors of Plasmodium falciparum (3D7) proliferation (AID 743322).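 Also: infected erythrocytes exposed to compound for 72 h before lysis; 100% = DMSO vehicle wells and 0% = 0.29 µM artemisinin.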 To be noted: P. falciparum 3D7 proliferation; at 28.7 µM (top of the series). A digest of the protocol: as §1
The nature of assay [11]: qHTS profiling for inhibitors of Plasmodium falciparum (DD2) proliferation (AID 743323). As to conditions: lower = more inhibition; at 28.7 µM (top of the series). A digest of the protocol: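 1536-well qHTS; infected RBCs 0.3% parasitemia/2.5% Hct final; cpd 72 h 37 C 5% CO2; lysis buffer + SYBR Green I, o/n RT dark; FI 485/535; norm. to 0.29 uM artemisinin and DMSO, plate-stack corrected.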

A short description of assay [12]: qHTS profiling for inhibitors of Plasmodium falciparum (HB3) proliferation (AID 743324; active = well fitted curve in the direction sought with a large enough effect; an effect the other way counts as inactive or inconclusive;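 also: 100% = DMSO vehicle wells and 0% = artemisinin-treated control wells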). As to conditions: Plasmodium falciparum HB3 blood-stage proliferation; at 28.7 µM (top of the series). In short, it runs like this: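 P. falciparum HB3 grown in erythrocytes (0.3% parasitemia, 2.5% hematocrit final) with compound for 72 h at 37 C, 5% CO2. Parasite DNA detected by SYBR Green after saponin/triton lysis overnight; normalized to 0.29 uM artemisinin and DMSO.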

Assay [13] can be described thus: qHTS Screen of the MIPE 4.0 Collection Against Ewings Sarcoma (RDES) (AID 1259252; active = well fitted curve in the direction sought with a large enough effect; an effect the other way counts as inactive or inconclusive; also: nearly all actives have a fitted effect of over 35% in size; also: potency is read from the fitted curve at half-maximal effect). In short, it runs like this:
as §2

Assay [14] in a line: qHTS Screen of the MIPE 4.0 Collection Against Ewings Sarcoma (TC71) (AID 1259253; active = well fitted curve in the direction sought with a large enough effect; an effect the other way counts as inactive or inconclusive; also: nearly all actives have a fitted effect of over 40% in size; also: potency is read from the fitted curve at half-maximal effect). In short, it runs like this: as §2

`Nc1ncnc2ccccc12` returned a parasite growth, % of DMSO control in [1] of 84.9%. In addition, the parasite growth remaining, % of DMSO control (lower = more inhibition) in assay [2] stood at 98.4%. Besides, the parasite growth, % of control (lower = inhibition) in assay [3] was found to be 82.3%. Moreover, the growth, % of control in assay [4] amounted to 77%. Besides, in assay [5], the cell viability, % of control (lower = more cytotoxic) came out at 145%. Also, the viability (% of control) in assay [6] is 100%. Further, the Potency entry in assay [7], in assay [8] and in assay [9] was “inactive” each time.

Regarding `Cc1nc(N)sc1-c1ccnc(Nc2ccc(N3CCOCC3)cc2)n1`, the remaining parasite growth % (stronger effect = lower value) in assay [10] was 2.54%. In addition, the activity, percent of control in assay [11] turned out to be 7.68%. In assay [12], this molecule returned a remaining proliferation (% of control), lower = more inhibition of 10.5%. This molecule also registered a parasite growth, % of DMSO control in assay [1] of 6.44%. Besides, in assay [2], the parasite growth remaining, % of DMSO control (lower = more inhibition) is 9.15%. Further, the parasite growth, % of control (lower = inhibition) in [3] is 16.4%. The growth, % of control in assay [4] amounted to 5.5%. The cell viability, % of control (lower = more cytotoxic) in assay [5] worked out at 33.6%. The viability (% of control) in [6] came to 6.5%. Besides, the Potency entry in [7] was “inactive”. The Potency was 18.7 µM (active) in assay [13], 14.8 µM (active) in [14], 833 nM (active) in assay [8] and 16.6 µM (active) in assay [9].

In assay [1], `C[N+](C)(C)CC(=O)O` returned a parasite growth, % of DMSO control of 86.7%. Further, the parasite growth remaining, % of DMSO control (lower = more inhibition) in [2] came out at 96.1%. Besides, the cell viability, % of control (lower = more cytotoxic) in assay [5] came out at 178%. Further, the viability (% of control) in assay [6] worked out at 114%. Further, the Potency entry in [7], in [13], in assay [14], in [8] and in [9] was “inactive” each time.

Turning to `C=C1C(=O)[C@@]23C(CC[C@@H]1[C@H]2O)[C@@]12CO[C@]3(O)[C@@H](O)[C@@H]1C(C)(C)CC[C@@H]2O` (stereo partly drawn), in assay [1], the parasite growth, % of DMSO control was determined as 33.5%. Besides, the parasite growth remaining, % of DMSO control (lower = more inhibition) in assay [2] turned out to be 75.5%. Further, the parasite growth, % of control (lower = inhibition) in assay [3] was found to be 18.4%. Also, the growth, % of control in [4] amounted to 5.26%. Besides, the cell viability, % of control (lower = more cytotoxic) in assay [5] was found to be 2.66%. In assay [6], the viability (% of control) was found to be 2.13%. The Potency entry in [7] was “inactive”. Moreover, the Potency in assay [13] was 7.43 µM (active); in [14], 6.62 µM (active); in [8] it was 4180 nM (active); in assay [9] it was 5.26 µM (active).

As to `COc1ccc2cccc(CCNC(C)=O)c2c1`, in assay [1], the parasite growth, % of DMSO control was 56.4%. Besides, the parasite growth remaining, % of DMSO control (lower = more inhibition) in assay [2] stood at 101%. Besides, the parasite growth, % of control (lower = inhibition) in [3] stood at 72.6%. The molecule further came in with a growth, % of control in [4] of 41%. For the same molecule, the cell viability, % of control (lower = more cytotoxic) in assay [5] was 206%. Also, the viability (% of control) in assay [6] was 132%. Further, the Potency entry in assay [7], in [8] and in [9] was “inactive” throughout.

In the case of `CC(C)=CC[C@@H](O)C1=CC(=O)c2c(O)ccc(O)c2C1=O`, the parasite growth, % of DMSO control in assay [1] turned out to be 3.69%. In addition, the parasite growth remaining, % of DMSO control (lower = more inhibition) in assay [2] was 5.8%. Further, in [3], the parasite growth, % of control (lower = inhibition) turned out to be 4.13%. The same molecule registered a growth, % of control in assay [4] of 2.71%. The cell viability, % of control (lower = more cytotoxic) in [5] amounted to 5.88%. In addition, in assay [6], the viability (% of control) was found to be 13.2%. Besides, the Potency result in [7] was “inactive”. Further, in assay [14], the Potency is 2.35 µM (active).

`COc1ccc(-c2coc3cc(O)cc(O)c3c2=O)cc1` displayed a parasite growth, % of DMSO control in [1] of 36.9%. Besides, the parasite growth remaining, % of DMSO control (lower = more inhibition) in assay [2] came out at 99.4%. Besides, the parasite growth, % of control (lower = inhibition) in [3] worked out at 46.3%. The molecule further gave a growth, % of control in assay [4] of 15.1%. In [5], the cell viability, % of control (lower = more cytotoxic) worked out at 308%. Also, the viability (% of control) in assay [6] was determined as 86.9%. For the same molecule, the Potency result in assay [7], in [14], in assay [8] and in [9] was “inactive” each time.

`CN(C)c1cc(NC(=O)CNC(C)(C)C)c(O)c2c1C[C@@H]1C[C@H]3[C@H](N(C)C)C(=O)C(C(N)=O)=C(O)[C@@]3(O)C(=O)C1=C2O` returned a parasite growth, % of DMSO control in [1] of 83%. Further, the parasite growth remaining, % of DMSO control (lower = more inhibition) in assay [2] stood at 90.5%. In assay [3], the parasite growth, % of control (lower = inhibition) came to 106%. The cell viability, % of control (lower = more cytotoxic) in assay [5] is 142%. Besides, the viability (% of control) in assay [6] worked out at 97.2%. Moreover, the Potency result in assay [7], in assay [13], in assay [14], in assay [8] and in assay [9] was “inactive” in each case.

In [10], `C[C@@H]1CCN(C(=O)CC#N)C[C@H]1N(C)c1ncnc2[nH]ccc12` returned a remaining parasite growth % (stronger effect = lower value) of 89.8%. In assay [11], this molecule registered an activity, percent of control of 90.1%. Moreover, in assay [12], the remaining proliferation (% of control), lower = more inhibition worked out at 56.2%. In addition, the parasite growth, % of DMSO control in assay [1] was 72.5%. Moreover, the parasite growth remaining, % of DMSO control (lower = more inhibition) in assay [2] amounted to 96.3%. Also, in assay [4], the growth, % of control is 74.7%. Further, in assay [5], the cell viability, % of control (lower = more cytotoxic) was 52.4%. The viability (% of control) in assay [6] is 110%. The Potency result in [7], in [13], in [14], in assay [8] and in assay [9] was “inactive” in each case.
